In the library only some 19% were active in any assay of this set; here they are far more common.
HT1080NT lethal: kills 2HG-producing HT-1080-NT fibrosarcoma cells | HT-1080-NT fibrosarcoma viability, CellTiter-Glo ATP luminescence, 48 h | Potency, µM (top dose mostly 46.1 µM), usual class: cytotoxic | 1.6% of 360,000 active | AID 686970;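 note: NT is the 2HG producing partner of a matched IDH1 knockdown line; nearly all actives have a fitted effect of over 55% in size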
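A 48-hour cytotoxicity screen used HT-1080-NT cells plated 2 hours before compound delivery. ATP-based CellTiter-Glo luminescence measured viability, normalized to DMSO and no-cell controls.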
TDP1 cell CPT: DT40-hTDP1 cell growth loss with CPT; 12% of 420,000 active; AID 686979; Potency, µM (doses to about 46.2 µM), hits mostly inhibitors; chicken DT40 Tdp1-/-;hTDP1 cells + 20 nM CPT, ATP luminescence, 48 h; note: nearly all actives have a fitted effect of over 55% in size
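Cell growth measured by CellTiter-Glo luminescence after a minimum 48 h, 37 C compound exposure with 20 nM CPT in Tdp1-knockout DT40 cells stably expressing hTDP1, seeded 400/well; qHTS titration format.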
HT1080 IDH1KD tx: kills HT-1080 cells with IDH1 knockdown | 2% of 360,000 active | HT-1080 IDH1 knockdown viability, ATP luminescence, 48 h | Potency, µM (highest dose often 46.1 µM), usual class: cytotoxic
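In this qHTS, HT-1080 cells depleted of IDH1 are exposed for 48 h at 37 °C to compound titrations. Toxicity is scored from CellTiter-Glo luminescence, with DMSO as full viability and medium alone as none.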
IL-1B inflam inh: inflammasome signaling inhibition, IL-1 beta readout; 4.7% of 360,000 active; activity change, % at 57.5 µM; THP-1 LPS/ATP IL-1B secretion, AlphaLISA, 16 h; stronger effect = lower value; AID 743279; in the data active = activity change below about -50%; inconclusive = mostly about -30% to -49%
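THP-1 cells pretreated 1 hr with compounds (up to 57.5 uM final), then stimulated with LPS (250 ng/mL final) plus ATP (1.25 mM final); secreted IL-1B measured by AlphaLISA after 16 hr, decreased signal indicating inhibition.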
TDP1 cell noCPT: qHTS for Inhibitors of human tyrosyl-DNA phosphodiesterase 1 (TDP1): qHTS in cells in absence of CPT. 15% of 420,000 active. Potency, µM (top dose mostly 46.2 µM), usual class: inhibitors. DT40 Tdp1-/- hTDP1 cells, no CPT, ATP luminescence, 48 h; note: nearly all actives have a fitted effect of over 55% in size
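Compound effects on proliferation are scored in DT40 Tdp1-/-;hTDP1 cells in the absence of CPT. ATP levels (CellTiter-Glo luminescence) are recorded after a ≥48 hr, 37 °C incubation.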
Numbers stand for hits; – = inactive; ? = inconclusive; · = no result given; [ ] = remark or other dose. Unless noted, calls come from the whole dose curve; as a rule, active = well fitted curve in the direction sought with a large enough effect; inconclusive = small, poorly fitted or top-dose-only effect, or another doubt; inactive = no such curve, though single readings can be large; an effect the other way counts as inactive or inconclusive.

SMILES | HT1080NT lethal | TDP1 cell CPT | HT1080 IDH1KD tx | IL-1B inflam inh | TDP1 cell noCPT
CCOc1ccc(-c2cc(C(=O)N3CCN(c4ccc(C)cc4)C(C)C3)c3ccccc3n2)cc1 (stereo not drawn) | · | 21µM | · | · | 23µM
CN1CC=C2C(C#N)=C(N)C(C#N)(C#N)[C@H](c3ccoc3)[C@H]2C1 | – | ? | – | – | 21µM
O=C(c1[nH]c(C(F)(F)F)nc1-c1ccccc1)N1CCN(c2ccccc2)CC1 | ? | 4.61µM | 2.06µM | – | 4.11µM
COc1ccc(NC(=O)CSc2nc3ccccc3n2CC(=O)N(C)c2ccc(F)cc2)cc1 | · | ? | · | · | 14.6µM
Cc1cc(=O)oc2c(C)c(OCC(=O)N3CCC(C(=O)O)CC3)ccc12 | – | – | – | – | –
COC(Cn1c2c(c3cc(C)ccc31)CCCC2NCc1ccccc1)OC (stereo not drawn) | – | ? | – | – | 15µM
CCc1ccc(CNC(=O)c2cc3cc(S(=O)(=O)N4CCCCC4)ccc3n2C)cc1 | · | ? | · | · | 13µM
CCOC(=O)N1CCC(NS(=O)(=O)c2ccc3c(c2)OCC(=O)N3)CC1 | – | ? | – | – | –
Cc1cc2c(cc1S(=O)(=O)NCCc1ccc(Cl)cc1)OCC(=O)N2 | – | – | – | – | –
CC(=O)Nc1cc(-c2cccc(C(=O)N(C)C)c2)cn2c(-c3ccccc3)cnc12 | – | ? | – | – | ?
CNCCCOc1ccc(Cl)cc1C(C)(C)C | ? | ? | 23.1µM | -71.9 | 16.4µM
Cc1nc(NC(=O)c2c(-c3ccccc3)c(-c3ccccc3)nn(C)c2=O)sc1C | · | 0.46µM | · | · | 0.58µM
O=C1CC(c2nc3ccccc3n2CCCOc2ccccc2)CN1c1ccc(F)cc1 (stereo not drawn) | · | 16µM | · | · | 8.2µM
CC(C)N(C(=O)Nc1ccc2nsnc2c1)C(C)C | 18µM | ? | ? | ? | ?
Cc1cc(C)cc(CC(=O)N2CCC2(C)C(=O)NS(=O)(=O)c2ccccc2)c1 (stereo not drawn) | ? | – | – | – | –
CC(C)OCCCNC(=O)c1ccc2c(c1)N(Cc1c(F)cccc1Cl)C(=O)c1ccccc1S2 | · | 23µM | · | · | 26µM
COc1ccc(CCC(C)N2CCC(Oc3ccc(C(=O)N4CCCC4)cc3)CC2)cc1 (stereo not drawn) | – | 26µM | – | – | ?
S=c1sc2c(Cl)ncnc2n1-c1ccccc1 | 21µM | 16µM | ? | -96 | 10µM
O=C(Nc1ccccc1)N1CCN(C(=O)c2nsc3ccccc23)CC1 | · | – | · | · | –
COc1ccc(NC(=O)c2cc(-c3ccc(F)cc3OC)n[nH]2)c(OC)c1 | – | 16µM | – | · | 15µM
NNc1nc2c(-c3ccc(F)cc3)nnn2c2ccccc12 | – | 10µM | – | – | 12µM
Cc1ccc(-c2cc(C(=O)Nc3nccs3)c3ccccc3n2)c(C)c1 | – | 13µM | – | – | 13µM
COCCn1c(=O)cnc2cnc(Nc3ccccc3)nc21 | · | 9.2µM | · | · | 15µM
COc1ccccc1-c1cncnc1NCc1cccc(C)c1 | · | ? | · | · | 21µM
CCN(CC)c1ccc(/C=C2\SC(N)=NC2=O)cc1 | – | – | – | – | –
SMILES | HT1080NT lethal | TDP1 cell CPT | HT1080 IDH1KD tx | IL-1B inflam inh | TDP1 cell noCPT
COCCNC(=O)Cn1c(=O)n(-c2ccc(C)c(C)c2)c(=O)c2c3c(sc21)CCCCC3 | · | – | · | · | –
CSc1ccc(S(=O)(=O)N(CC(=O)NN=C2CCN(C)CC2)c2ccc(C)cc2)cc1 | – | – | – | – | –
COc1ccccc1C(=O)OC(C)CN1CCN(C)CC1 (stereo not drawn) | – | – | – | – | –
CC(C)(C)OC(=O)N(Cc1ccccc1)Cc1ccccc1OCc1cccc(NC(=O)c2ccccc2)c1 | – | 16µM | – | – | 16µM
CC(C(=O)c1ccc(-c2ccccc2)cc1)[n+]1cccc(NC(=O)c2ccccc2)c1 (stereo not drawn) | ? | 18µM | ? | ? | 15µM
Cc1ccc(CNS(=O)(=O)c2ccc3c(c2)CCN3C(=O)CCCC(=O)O)cc1 | – | – | – | – | –
Cc1onc(-c2ccccc2)c1C(=O)NC(=S)NNC(=O)c1ccncc1 | – | ? | ? | – | ?
CCc1cc(C(=O)OC)c(NC(=O)CC2Nc3cc(C)c(C)cc3NC2=O)s1 (stereo not drawn) | – | – | – | – | –
O=C(NC1CCN(Cc2ccccc2)CC1)c1cccc(Br)c1 | – | 16µM | – | – | ?
CC(C)c1ccc(NC(=O)c2cc3c(=O)[nH]c4ccccc4c3n2C)cc1 | · | 6.5µM | · | · | 15µM
O=C(OCc1ccccc1)N1CCC2CC1c1c(-c3ccc(C(F)(F)F)cc3)cccc12 (stereo not drawn) | – | 16µM | – | – | ?
COc1ccc(C(=O)Nc2ccc(N3CCOCC3)cc2)cc1S(=O)(=O)N1CCCC1 | – | – | – | – | –
CCOc1ccc(S(=O)(=O)N2CCCCC2)cc1NC(=O)CN1C(=O)NC(CC)(c2ccccc2)C1=O (stereo not drawn) | – | ? | – | – | ?
COCC(=O)Nc1cc(C(=O)N2CCCOc3c(cccc3OC)C2)c2c(c1)nc(C1CCC1)n2C | · | – | · | · | –
O=C(NCC(=O)N1CCN(S(=O)(=O)c2ccc3c(c2)OCCO3)CC1)c1ccccc1F | – | – | – | – | –
O=C(Nc1ccc2oc(-c3ccncc3)nc2c1)c1ccccc1 | – | – | – | – | –
COc1ccc(C(=O)c2c(C)c3ccccc3n2CC(O)CNC(C)C)cc1 (stereo not drawn) | ? | ? | ? | ? | 23µM
O=C(Cn1cnc2c(OCc3ccccc3)ncnc21)NCc1ccc2[nH]ccc2c1 | – | ? | – | – | 16µM
CS(=O)(=O)N1CCC(C(=O)Nc2ccc(Cl)c(C(F)(F)F)c2)CC1 | ? | ? | – | – | 23µM
Cc1ccc2c(c1)-c1c(cnn1CC(=O)N1CCN(c3cc(C)ccc3C)CC1)CO2 | · | ? | · | · | 18µM
CCCCC/C=C/C1=CC(=O)C[C@H](c2ccc(OC)cc2)C1 | – | – | – | – | –
C=CC1CN2CCC1CC2C(O)c1ccnc2ccc(OC)cc12 (stereo not drawn) | – | · | – | – | ·
COc1cccc(-c2ccc(NC(=O)C3CCCN(Cc4ccccn4)C3)cc2)c1 (stereo not drawn) | – | ? | – | – | ?
COc1ccccc1-c1cc(SC)c(C#N)c(=O)o1 | – | 3.7µM | – | ? | 5.8µM
COc1ccc(CN2C(=O)C(CC(=O)NCCCCc3ccccc3)CC(C(=O)N(C(C)C)C(C)C)=C2C)cc1 (stereo not drawn) | – | 13µM | – | – | 12µM
Cc1ccc(-n2c(=O)c3c(cnn3C)n(Cc3ccccc3F)c2=O)cc1 | · | 18.4µM | · | · | –
Cc1nccn1CC(O)COc1ccccc1 (stereo not drawn) | – | – | – | – | –
COc1ccc(N2CCN(C(=O)c3cc4c(s3)CCCCC4)CC2)cc1 | –[9.24 µM] | 21µM | – | – | ?
CCC1CN(C(=O)NCc2ccc(F)cc2)c2cc(C)ccc2O1 (stereo not drawn) | – | ? | – | – | ?

Assay outcomes as filed in PubChem.
